mHTT CaM bind = inhibitors of human mutant huntingtin-calmodulin interaction; AlphaScreen His-mHTT/GST-CaM binding, luminescence; P42858; 3.6% of 190,000 active; inhibition, % at 15 µM; AID 1671202;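 also: 0% = both proteins with DMSO and 100% = one protein alone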
Pf apPOL inh = Pf-apPOL DNA polymerase inhibition; AID 1794808; Recombinant Pf-apPOL, molecular beacon fluorescence, 1.5 h; inhibition, % at 10 µM; 0.25% of 210,000 active
Starred values were filed as active, the others as inactive; i = inactive; . = no result given; ! = not confirmed by another sample. Many of the other results were omitted from the sample, so hits are more common in it than they were. Rule as the data show it: active = inhibition above about 50%; inactive = the rest.

SMILES | mHTT CaM bind | Pf apPOL inh
Cc1ccc(-n2nnc(C(=O)NC(C)C)c2-c2cccnc2)cc1 | -4.3 | -0.4
O=C(CSc1n[nH]c(-c2ccccc2)n1)Nc1ccccc1[N+](=O)[O-] | 12.0 | -0.9
COc1ccc(C2Nc3ccccc3C(=O)N2Cc2ccco2)cc1COc1ccc(Cl)cc1 (stereo unspecified) | 55.0* | 7.9
O=C(c1ccc(-c2cnc(Oc3ccccc3)nc2)cc1)N1CCCC1 | -1.4 | -2.8
Cc1cccc(C(=O)NC2CCCCC2C)c1 (stereo unspecified) | -3.9 | -1.6
COc1cc(NC(=O)CSc2nnc(-c3ccco3)c(-c3ccco3)n2)cc(OC)c1 | 97.0* | -1.7
O=[N+]([O-])C(/C=C(\Cl)[N+](=O)[O-])=C(N1CCCC1)N1CCCC1 | 10.0 | -2.2
Cc1nn(-c2ccc(F)cc2)c2nc(C3CC3)nc(N3CCCCC3)c12 | -4.1 | -1.7
N#CCN1CCN(C(=O)c2ccc(C(F)(F)F)cc2)CC1 | -4.0 | 2.1
Cc1ccc(S(=O)(=O)N2CCCCC2c2nncn2C)cc1F (stereo unspecified) | -3.0 | 0.5
COc1cccc(C2=NC(C)(C)NC(c3ccccc3O)C2)c1 (stereo unspecified) | 65.0* | -3.1
O=[N+]([O-])c1cc(CN2CCC(c3ccccc3)C2)c(O)c2ncccc12 (stereo unspecified) | 100.3* | -0.6
Cc1cccc(C(=O)Nc2ccc3ncnc(N4CCCCC4)c3c2)c1 | 17.6 | 0.6
COc1ccc(-c2cc3nc4c(c(=O)n3[nH]2)CN(C(C)=O)CC4)cc1 | 1.7 | 5.0
O=C(O)c1cccc2c1NC(c1ccccc1Br)C1CC=CC21 (stereo unspecified) | 48.0 | 5.2
CC1CCN(C(=O)C2CCCN2C(=O)Nc2ccccc2Br)CC1 (stereo unspecified) | -2.5 | -6.2
O=[N+]([O-])c1ccc(Cl)c(S(=O)(=O)Nc2ccc3oc4c(c3c2)CCCC4)c1 | 68.0* | 21.5
CCC(=O)N1CCN(c2nc(C)nc(C)c2Cc2ccccc2Cl)CC1 | 14.2 | -0.7
Cc1ccc(C(=O)/C=C/C=C/C=C/N(C)C)o1 | 73.8* | -3.8
CCN(CC)C1C(=O)Nc2ccc(Cl)cc2C1c1ccccc1 (stereo unspecified) | 94.6* | 7.3
O=C(CC1CCCCC1)N1CCCC(COc2cccc(C(=O)N3CCCCC3)c2)C1 (stereo unspecified) | 34.5 | -0.4
O=C(Nc1ccc2c(c1)OCCO2)C1CN(C(=O)COc2ccccc2F)C1 | -6.7 | 4.9
O=C(O)c1cccc2c1NC(c1ccc(F)cc1)C1CC=CC21 (stereo unspecified) | 96.0*! | 0.6
CCCS(=O)(=O)C(C#N)=Cc1ccc(-c2ccc(OC)cc2)s1 | . | -8.1
COc1ccc(C2=C(CN(C)C)C(c3ccccc3)c3ccccc3O2)cc1 (stereo unspecified) | 71.0* | 0.2
SMILES | mHTT CaM bind | Pf apPOL inh
Cn1c(-c2ccc(S(=O)(=O)O)o2)nc2ccccc21 | -2.7 | 1.7
Cc1ccc(F)cc1NC(=O)CSc1cccc2cccnc12 | 2.7 | 0.2
COC(=O)C1OC(O)C(O)C(O)C1O (stereo unspecified) | . | 96.5*
Nc1nnc(SC(c2ccccc2)c2ccccc2)s1 | 2.3 | -2.8
Cc1cc(=O)oc(C)c1C(=O)NCCCN(CC(C)C)CC(C)C | -15.0 | -16.3
COc1ccc(-n2nc(C(=O)NCC(=O)Nc3cccc(C)n3)c3ccccc3c2=O)cc1Cl | 6.0 | 0.4
COc1ccc2[nH]cc(CCNC(=O)C3CCc4nc(N5CCCC5)ncc4C3)c2c1 (stereo unspecified) | 23.1 | -7.8
COc1cc(/C=C2\C(=O)ON=C2C)cc(Br)c1OCc1cccc(F)c1 | 51.0* | -2.7
Cc1ccc(CNC(=O)N2CCC3(CC2)Nc2cc(F)ccc2-n2cccc23)cc1 | 66.4* | -2.4
Cc1ccc(C)c(N2CCN(C(=O)C(C)C)C(C)C2=O)c1 (stereo unspecified) | -3.4 | 1.0
CCOc1ccc(NC2=CC(=NS(=O)(=O)c3ccc(F)cc3)c3ccccc3C2=O)cc1 | 67.0* | -5.0
CC1CCN(C(=O)c2ccc3c(c2)CC(=O)N3Cc2cccc(F)c2)CC1 | 56.6* | -2.2
CC1=NOC(=O)/C1=C/c1ccc(-c2ccccc2)o1 | 27.0 | 2.6
CCCC(=O)Nc1ccc(NC(=O)c2ccc(C)cc2)cc1 | 5.1 | -4.5
O=C(Nc1ccc(N2CCCCC2)cc1)c1ccccc1 | . | -18.9
COc1cc(C2C(=C(O)c3ccc(Br)cc3)C(=O)C(=O)N2C)ccc1O (stereo unspecified) | 4.9 | -26.2
O=C(Nc1ccc(O)c(-c2nc3ccccc3s2)c1)c1ccc([N+](=O)[O-])cc1 | -1.1 | -0.2
Cn1c(CC2CCN(S(=O)(=O)c3ccc4c(c3)CCCC4)C2)nc2cccnc21 (stereo unspecified) | 20.4 | -0.8
COc1ccc(NC(=O)c2c(NC(=O)CN3CCCC3)sc3c2CCC3)c(OC)c1 | -2.3 | -6.8
Cc1ccc(F)c(OCc2noc(-c3ccccc3)n2)c1 | -28.8 | 3.8
CC(Nc1ccc(Cl)cc1N)c1ccccc1 (stereo unspecified) | 98.4* | -4.3
COc1ccc(C(=O)Nc2nc(CC(=O)NCc3cccs3)cs2)cc1 | 1.2 | -1.3
O=C(CSc1nnc(-c2ccco2)c(-c2ccco2)n1)Nc1ccccc1[N+](=O)[O-] | 74.0* | -3.3
CCOC(=O)c1c(-c2ccccc2)oc2c1cc(OC(=O)c1cc(OC)c(OC)c(OC)c1)c1ccccc12 | 6.7 | 58.2*
Fc1ccc(C2C3=C(Nc4ncnn42)c2ccccc2OC3c2cccc(F)c2)cc1 (stereo unspecified) | 27.0 | -4.6
SMILES | mHTT CaM bind | Pf apPOL inh
CCC(=O)Nc1cccc(-c2noc(C3CCN(C(=O)c4ccc(C)cc4C)CC3)n2)c1 | 3.5 | 0.1
O=[N+]([O-])c1cccc(-c2nc(=S)c3c(n2CC2CCCO2)CCCC3)c1 (stereo unspecified) | -2.1 | 2.2
CC(C)(C)C(=O)NC(Nc1ccc([N+](=O)[O-])cc1)C(Cl)(Cl)Cl (stereo unspecified) | 12.0 | 16.1
CCOc1cccc(C(=O)Nc2ccc(NC(C)=O)cc2)c1 | -1.2 | -4.9
O=C(Nc1ccc(NC(=O)c2ccc(Br)o2)cc1)c1ccccc1 | 3.5 | -3.0
O=C1NC(=O)N(c2ccccc2F)C(=O)/C1=C/c1cn(CC(=O)N2CCCC2)c2ccccc12 | 75.0* | -0.6
O=C(Nc1nnc(C2CC(=O)N(c3ccccc3)C2)o1)c1cccs1 (stereo unspecified) | 55.5* | -4.9
Cn1nc(C(=O)NCc2ccc(Cl)cc2)c2c1CCN(C(=O)c1ccc(F)cc1)C2 | -10.0 | 3.9
O=C(Nc1nc(-c2ccccn2)cs1)c1ccc(S(=O)(=O)N2CCOCC2)cc1 | 3.0 | -7.5
CCc1onc(C)c1C1CCCN1C(=O)Nc1cc(Cl)c(OC)cc1OC (stereo unspecified) | 3.9 | -0.1
COc1ccc(C(=O)N2CCc3c(c(C(=O)NCc4ccc5c(c4)OCO5)nn3C)C2)cc1 | 47.5 | -6.7
Cc1ccccc1Cn1cc(SCC(=O)N2CCCCC2)c2ccccc21 | 86.0* | 2.8
CCN1C(=O)/C(=C2\C=Cc3ccccc3N2CC)SC1=Nc1ccc(N2CCOCC2)cc1 | 0.0 | -2.9
CC1(C)CC(=O)C2=C(C1)N=C1c3ccccc3C(=O)C1C2c1cc(Br)ccc1O (stereo unspecified) | 59.0* | -4.7
c1ccc(-n2ncc3c(NCc4cccs4)ncnc32)cc1 | 1.0 | -2.4
CCOC(=O)CCCCCN1C(=O)C(=Cc2ccc(OC)cc2)SC1=S | 14.3 | -65.4
CC(C)(C)N1COc2ccc3c4c(oc3c2C1)C(=O)c1ccccc1C4=O | 33.4 | 30.6
CC(C)COC(=O)Oc1c(Cl)cc2oc(=O)sc2c1[N+](=O)[O-] | 82.0* | 3.3
Cc1ccccc1NC(=O)NCCSc1ncc(-c2ccccc2)[nH]1 | 1.0 | -8.9
